Results from PubChem BioAssay.
Activity calls are given as the source filed them.

What was measured:
Albumin (Bos taurus) = Albumin (Bos taurus) (UniProt P02769); experiment: bovine serum albumin binders on microarray, profiling panel, artefact control for SMM control protein annotation, biochemical, small-molecule microarray, Alexa647 label, 635/667 nm fluorescence (AID 1118); settings: BSA-A647 binding, fluorescence 635 nm, higher = more signal;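 note: score merges 667 nm emission intensity and signal-to-noise per printed compound spot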
Albumin (Bos taurus), sequence (P02769 whole entry, looked up): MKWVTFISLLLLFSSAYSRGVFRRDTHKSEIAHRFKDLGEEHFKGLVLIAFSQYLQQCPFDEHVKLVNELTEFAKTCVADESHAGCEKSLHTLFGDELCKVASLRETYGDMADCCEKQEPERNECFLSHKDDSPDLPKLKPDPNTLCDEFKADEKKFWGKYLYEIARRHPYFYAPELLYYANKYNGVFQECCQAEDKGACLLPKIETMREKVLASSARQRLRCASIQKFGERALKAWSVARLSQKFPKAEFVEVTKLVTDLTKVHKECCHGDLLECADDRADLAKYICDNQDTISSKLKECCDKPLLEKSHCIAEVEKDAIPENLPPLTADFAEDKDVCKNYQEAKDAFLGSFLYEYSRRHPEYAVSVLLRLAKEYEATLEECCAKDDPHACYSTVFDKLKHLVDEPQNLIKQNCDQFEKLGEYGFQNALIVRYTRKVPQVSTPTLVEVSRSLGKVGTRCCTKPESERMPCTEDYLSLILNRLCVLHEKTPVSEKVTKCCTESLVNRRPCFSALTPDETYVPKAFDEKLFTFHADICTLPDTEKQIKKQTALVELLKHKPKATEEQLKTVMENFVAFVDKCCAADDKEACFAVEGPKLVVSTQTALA

[1] = small-molecule microarray binders of probe aXIP, primary screen, biochemical, NeuroSMM set, 635/667 nm fluorescence (AID 1119); settings: higher = more signal, called active from +8 up or from −8 down;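 note: probe is the protein aXip251-270 applied at 1 µg/mL to compound-printed slides; binding of probe to printed compounds measured as 667 nm fluorescence plus signal to noise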
[2] = small-molecule binders of probe aNOTCH3, primary screen, biochemical, small-molecule microarray, 635/667 nm fluorescence (AID 1120); settings: higher = more signal;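 note: probe is a biotin-tagged antibody raised against NOTCH3 rather than NOTCH3 protein; score merges spot fluorescence near 667 nm with spot signal to noise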
[3] = small-molecule binders of probe aNOTCH2, primary screen, biochemical, small-molecule microarray, 635/667 nm fluorescence (AID 1121); settings: higher = more signal;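 note: score merges feature fluorescence read at 667 nm with its signal to noise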
[4] = target: Carbonic anhydrase 2 (Homo sapiens) (UniProt P00918); experiment: CAII small-molecule binders, profiling panel, biochemical, small-molecule microarray, Alexa647-labelled CAII (AID 1122); settings: CAII-A647 binding fluorescence, higher = more signal
[5] = COS7 lysate on small-molecule microarray, probe aHis, 635 nm (AID 1123); settings: COS7 cell lysate, fluorescence, higher = more signal;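 note: z-score combines 667nm fluorescence intensity with signal-to-noise per printed compound spot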
[6] = compound binding in COS7 lysate, probe aLAP1, primary screen, cell lysate, small-molecule microarray (AID 1124); settings: probe aLAP1, fluorescence, higher = more signal;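 note: lysate comes from COS7 cells expressing LAP1 and is applied at 0.3 µg/mL; score merges spot fluorescence near 667 nm with signal-to-noise over triplicate slides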
Sam68 (KHDRBS1) = experiment: Sam68 small-molecule binders, primary screen, biochemical, small-molecule microarray, 635 nm fluorescence (AID 1125); settings: small-molecule microarray binding, higher = more signal;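 note: score merges 667 nm channel intensity with signal to noise over triplicate slides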
[7] = tested on: Chordin-like protein 2 (CHRDL2); experiment: CHRDL2 small-molecule binders, primary screen, biochemical, small-molecule microarray, 635 nm fluorescence (AID 1126); settings: small-molecule microarray binding, fluorescence 635 nm; higher = more signal;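 note: printed compound slides probed with Chrdl2 protein at 4 µg/mL for 1 h at 4 C; score merges 667 nm emission intensity with signal to noise over three replicate slides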
[8] = target: Concanavalin-A (Canavalia ensiformis) (UniProt P02866); experiment: ConA small-molecule binders, primary screen, artefact control for SMM control protein annotation, biochemical, small-molecule microarray, Alexa647 label, 635 nm (AID 1127); settings: ConA-A647 binding fluorescence, higher = more signal;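 note: z combines 667 nm emission intensity with signal-to-noise across three replicate slides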
Concanavalin-A (Canavalia ensiformis), sequence (P02866 whole entry, looked up): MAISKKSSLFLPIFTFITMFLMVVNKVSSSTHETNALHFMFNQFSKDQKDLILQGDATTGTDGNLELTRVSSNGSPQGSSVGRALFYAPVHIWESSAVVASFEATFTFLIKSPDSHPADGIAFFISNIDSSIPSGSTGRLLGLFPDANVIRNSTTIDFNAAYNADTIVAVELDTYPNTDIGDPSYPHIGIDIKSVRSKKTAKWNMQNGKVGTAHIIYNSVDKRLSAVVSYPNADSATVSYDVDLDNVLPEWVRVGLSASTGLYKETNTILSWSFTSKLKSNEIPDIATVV

[9] = anti-His antibody binders, primary screen, artefact control for SMM control protein annotation, biochemical, small-molecule microarray, 635 nm fluorescence (AID 1128); settings: anti-His Alexa647 antibody binding, higher = more signal;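 note: score merges feature fluorescence with signal-to-noise for each printed compound spot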
[10] = tested on: Human papillomavirus type 1a E7 protein (residues 1-88); experiment: HPV1a E7 small-molecule binders, primary screen, biochemical, small-molecule microarray, residues 1-88, 635 nm (AID 1129); settings: small-molecule microarray binding, fluorescence 635 nm; higher = more signal
[11] = target: Focal adhesion kinase 1 (Homo sapiens) (UniProt Q05397); experiment: small-molecule microarray binders of FAK, primary screen, biochemical, 635/667 nm fluorescence, BSA, DTT (AID 1130); settings: PTK2 binding, 635 nm fluorescence, higher = more signal;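 note: composite of spot emission at 667 nm and signal to noise over triplicate slides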
Focal adhesion kinase 1 (Homo sapiens), sequence (Q05397 whole entry, looked up): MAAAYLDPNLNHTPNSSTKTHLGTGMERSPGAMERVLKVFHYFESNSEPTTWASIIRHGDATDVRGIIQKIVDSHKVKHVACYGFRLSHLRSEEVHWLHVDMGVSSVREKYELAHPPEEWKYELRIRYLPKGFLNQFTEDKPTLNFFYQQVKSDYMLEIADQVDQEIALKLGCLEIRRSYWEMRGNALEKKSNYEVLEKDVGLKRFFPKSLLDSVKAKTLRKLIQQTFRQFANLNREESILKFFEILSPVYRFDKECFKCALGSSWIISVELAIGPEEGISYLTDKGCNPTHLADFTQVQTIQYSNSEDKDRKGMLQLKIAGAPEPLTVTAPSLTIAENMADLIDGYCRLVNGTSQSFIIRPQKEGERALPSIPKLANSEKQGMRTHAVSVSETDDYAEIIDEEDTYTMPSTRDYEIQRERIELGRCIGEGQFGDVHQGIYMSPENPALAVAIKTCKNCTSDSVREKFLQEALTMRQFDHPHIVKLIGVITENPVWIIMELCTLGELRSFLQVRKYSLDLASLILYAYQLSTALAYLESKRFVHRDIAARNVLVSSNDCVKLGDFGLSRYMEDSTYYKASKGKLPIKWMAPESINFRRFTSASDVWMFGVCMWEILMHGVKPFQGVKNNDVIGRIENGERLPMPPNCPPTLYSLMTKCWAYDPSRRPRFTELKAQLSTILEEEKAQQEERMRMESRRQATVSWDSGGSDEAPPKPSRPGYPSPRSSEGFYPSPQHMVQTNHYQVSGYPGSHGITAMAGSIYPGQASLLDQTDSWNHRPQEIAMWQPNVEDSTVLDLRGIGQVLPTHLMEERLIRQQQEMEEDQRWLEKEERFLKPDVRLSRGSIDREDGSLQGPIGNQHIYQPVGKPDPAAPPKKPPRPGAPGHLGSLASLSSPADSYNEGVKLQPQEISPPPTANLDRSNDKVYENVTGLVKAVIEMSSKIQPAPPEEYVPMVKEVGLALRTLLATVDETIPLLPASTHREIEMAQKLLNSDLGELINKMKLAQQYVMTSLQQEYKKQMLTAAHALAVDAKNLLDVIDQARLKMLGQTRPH

[12] = tested on: Fibrinogen (Alexa647-labelled); experiment: fibrinogen binders on compound microarrays, profiling panel, artefact control for SMM control-protein annotation, biochemical, small-molecule microarray, 635/667 nm fluorescence (AID 1131); settings: fibrinogen-A647 binding fluorescence, higher = more signal;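 note: z-score merges 667 nm fluorescence with per-spot signal-to-noise over triplicate slides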
[13] = target: Follistatin (Homo sapiens) (UniProt P19883); experiment: follistatin binders on small-molecule microarrays, primary screen, biochemical, small-molecule microarray, 635/667 nm fluorescence (AID 1132); settings: FST binding, 635 nm fluorescence, higher = more signal
Follistatin (Homo sapiens), sequence (P19883 whole entry, looked up): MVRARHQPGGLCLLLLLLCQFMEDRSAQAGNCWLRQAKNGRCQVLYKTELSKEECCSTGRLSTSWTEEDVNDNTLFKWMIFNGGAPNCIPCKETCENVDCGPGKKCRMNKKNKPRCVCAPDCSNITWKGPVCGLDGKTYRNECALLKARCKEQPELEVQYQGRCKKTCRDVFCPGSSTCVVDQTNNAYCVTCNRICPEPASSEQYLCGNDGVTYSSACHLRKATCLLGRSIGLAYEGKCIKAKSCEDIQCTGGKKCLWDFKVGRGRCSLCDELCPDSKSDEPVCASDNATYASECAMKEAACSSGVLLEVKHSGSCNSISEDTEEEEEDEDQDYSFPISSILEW

[14] = target: Fibroblast growth factor 2 (Homo sapiens) (UniProt P09038); experiment: FGF2 binders on small-molecule microarrays, primary screen, biochemical, small-molecule microarray, 635/667 nm fluorescence (AID 1133); settings: small-molecule microarray binding, FGF2, fluorescence 635/667; higher = more signal
Fibroblast growth factor 2 (Homo sapiens), sequence (P09038 whole entry, looked up): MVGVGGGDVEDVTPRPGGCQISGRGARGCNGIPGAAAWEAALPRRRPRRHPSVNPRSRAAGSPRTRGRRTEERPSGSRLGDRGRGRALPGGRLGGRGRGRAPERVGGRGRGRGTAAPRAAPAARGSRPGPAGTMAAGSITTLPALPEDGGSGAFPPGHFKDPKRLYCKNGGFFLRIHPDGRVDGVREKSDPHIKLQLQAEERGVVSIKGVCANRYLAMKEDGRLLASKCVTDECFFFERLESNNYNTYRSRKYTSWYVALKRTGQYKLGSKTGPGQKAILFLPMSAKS

[15] = mitochondrial membrane potential change in A549 cells, profiling panel, cell-based, JC-1 fluorescence, basal, 24 h, 100 nL (AID 1138); settings: higher = more signal;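 note: A549 lung adenocarcinoma cells under basal conditions with no added stimulus; test concentration not given here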
Lefty1 = Lefty1 binders on small-molecule microarrays, primary screen, biochemical, small-molecule microarray, 635/667 nm fluorescence (AID 1139); settings: small-molecule microarray binding, fluorescence 635/667; higher = more signal
[16] = tested on: wheat germ agglutinin (Triticum aestivum), Alexa647-labelled; experiment: wheat germ agglutinin binders on compound microarrays, profiling panel, artefact control for SMM control-protein annotation, biochemical, small-molecule microarray, 635/667 nm fluorescence (AID 1140); settings: WGA-A647 binding, 635 nm fluorescence, higher = more signal;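 note: score merges 667 nm feature emission with signal to noise over triplicate slides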
[17] = target: Luciferin 4-monooxygenase (Photinus pyralis) (UniProt P08659); experiment: firefly luciferase enzyme inhibitors, primary screen, biochemical, luminescence, purified enzyme, 2006 set (AID 1141); settings: SteadyGlo luminescence, 30 min, higher = more signal, called active from +8 up or from −8 down;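 note: cell-free assay with purified firefly luciferase at 100 ng per well in PBS; test concentration not given here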
Luciferin 4-monooxygenase (Photinus pyralis), sequence (P08659 whole entry, looked up): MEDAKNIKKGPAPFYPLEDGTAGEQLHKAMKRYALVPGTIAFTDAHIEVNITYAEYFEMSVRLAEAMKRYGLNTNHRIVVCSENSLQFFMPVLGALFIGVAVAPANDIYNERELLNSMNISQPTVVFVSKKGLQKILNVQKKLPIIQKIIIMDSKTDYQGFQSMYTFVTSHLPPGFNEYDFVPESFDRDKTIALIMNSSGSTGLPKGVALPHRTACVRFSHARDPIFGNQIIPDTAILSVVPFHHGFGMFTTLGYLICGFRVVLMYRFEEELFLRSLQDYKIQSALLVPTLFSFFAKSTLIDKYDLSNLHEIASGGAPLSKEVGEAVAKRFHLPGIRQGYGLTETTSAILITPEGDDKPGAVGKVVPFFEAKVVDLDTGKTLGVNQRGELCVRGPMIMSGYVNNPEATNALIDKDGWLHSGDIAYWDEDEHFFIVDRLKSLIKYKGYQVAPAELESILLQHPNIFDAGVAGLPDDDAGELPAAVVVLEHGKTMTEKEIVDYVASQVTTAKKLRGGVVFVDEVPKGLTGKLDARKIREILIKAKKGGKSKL

| SMILES | composite z-score (Albumin (Bos taurus)) | composite Z-score [1] | composite z-score [2] | composite z-score [3] | composite z-score [4] | composite z-score [5] | composite z-score [6] | composite z-score (Sam68 (KHDRBS1)) | composite z-score [7] | composite z-score [8] | composite z-score [9] | composite z-score [10] | composite z-score [11] | composite z-score [12] | composite z-score [13] | composite z-score [14] | z-score [15] | composite z-score (Lefty1) | composite z-score [16] | z-score [17] |
| --- | --- | --- | --- | --- | --- | --- | --- | --- | --- | --- | --- | --- | --- | --- | --- | --- | --- | --- | --- | --- |
| CCCC[C@@H]1C[C@H]1[C@@H](NC(=O)c1cccnc1)c1ccc(-c2ccccc2)cc1 | -0.294 | -0.0683 (inactive) | -0.306 | -0.174 | -0.357 | 0.208 | -0.193 | -0.0982 | -1.56 | -0.633 | -0.238 | -0.647 | -0.14 | -2.12 | -1.17 | -2.03 | 0.475 | -0.815 | -0.166 | 0.0562 (inactive) |
| C=C(COC)/C(=C/C[C@@H](OC(=O)c1ccncc1)c1ccc(OCCO)cc1)c1cnc2ccccc2c1 | 0.646 | -0.41 (inactive) | 0.321 | -0.0804 | 0.854 | 0.514 | 0.39 | 1.31 | 1.53 | 1.15 | 0.866 | 1.13 | 0.0089 | 0.94 | 1.46 | 1.74 | 0.703 | 1.49 | 0.798 | -2.4 (inactive) |
| CCOC(=O)C1=C[C@@H](c2ccccc2)N(S(=O)(=O)c2ccc(C)cc2)[C@H]1c1cccc(Cl)c1 | 0.895 | -0.101 (inactive) | 0.224 | 0.152 | 0.703 | -0.102 | 0.882 | 1.31 | -0.599 | 1.11 | 2.44 | 1.17 | 0.283 | 0.612 | 0.938 | 0.111 | 3.78 | 0.465 | 1.31 | 1.18 (inactive) |
| C=CCOC(=O)[C@@H]1[C@H]2C(=O)O[C@H](c3ccccc3)[C@H](c3ccccc3)N2[C@H](c2ccc(OCCOC(=O)[C@H]3C[C@H]4C(=O)N[C@@H](CCCCNC(C)=O)C(=O)N4[C@H]3c3cccc(OCCO)c3)cc2)[C@@]12C(=O)Nc1ccc(I)cc12 | -1.29 | 0.783 (inactive) | -0.016 | -0.12 | 0.336 | 1.13 | 0.583 | 1.31 | 1.06 | 1.15 | 1.98 | 1.19 | 0.323 | 0.777 | 1.43 | 1.45 | -1.11 | 1.28 | -0.045 | -0.662 (inactive) |
| NC(=O)N1C(=O)C2C(C1=O)C1C=C(c3ccc(CO)cc3)C2C(C2CC2)N1Cc1sc2ccccc2c1Cl (stereo not given) | 0.849 | 0.742 (inactive) | 0.0225 | -0.101 | 0.468 | 1.67 | 0.733 | 1.31 | 0.441 | 1.18 | 2.42 | 1.13 | -0.159 | 0.985 | 0.855 | 1.62 | 1.46 | 1.16 | 1.12 | -2.36 (inactive) |
| C=C(/C=C/CNS(=O)(=O)c1ccc(C)cc1)[C@H](O)[C@H]1CCCN1S(=O)(=O)c1ccccc1[N+](=O)[O-] | 0.699 | -0.327 (inactive) | -0.0932 | -0.138 | 0.305 | 0.0646 | 0.394 | 0.0808 | 0.547 | 0.0635 | -0.394 | 0.237 | 0.0627 | 0.53 | 0.933 | 0.891 | 0.381 | 0.887 | 0.299 | -0.83 (inactive) |
